# Measurements taken from PubChem BioAssay AID651815 (National Center for Advancing Translational Sciences (NCATS), 2012).
# About 1,100 (52%) of roughly 2,100 compounds were called active. About 29% were inconclusive and are not listed. The set was probably picked from earlier hits. Some of the results follow. A number with no mark means an inactive call. The call rests on the fitted dose curve; in most records, active means well fitted inhibition curve with a large enough effect; inconclusive means small, poorly fitted or top-dose-only effect; inactive means no such curve, though single readings can be large or run the other way.
# Molecular target: DNA dC->dU-editing enzyme APOBEC-3F (Homo sapiens) (UniProt Q8IUX4)
# Test: qHTS for inhibitors of Vif-A3F interactions: Cherry picks counterscreen; further: nearly all actives have a fitted effect of over 65% in size
# Conditions: HeLa A3F-eYFP/Vif cells, eYFP fluorescence, 24 h; series mostly up to 46.1 µM; activity, negative = inhibitor: at the top concentration
# Outline: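 Rescue of Vif-driven A3F-eYFP degradation read as cellular eYFP fluorescence after 24 h compound exposure (several concentrations) in stable HeLa cells; MG132 (2 mM stock) as positive control.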
# On the % scale 0 is the no-effect control and ±100 the full control effect; potency means the concentration at half of the fitted maximal effect.
# Chain of DNA dC->dU-editing enzyme APOBEC-3F (Homo sapiens) (Q8IUX4 whole entry, looked up): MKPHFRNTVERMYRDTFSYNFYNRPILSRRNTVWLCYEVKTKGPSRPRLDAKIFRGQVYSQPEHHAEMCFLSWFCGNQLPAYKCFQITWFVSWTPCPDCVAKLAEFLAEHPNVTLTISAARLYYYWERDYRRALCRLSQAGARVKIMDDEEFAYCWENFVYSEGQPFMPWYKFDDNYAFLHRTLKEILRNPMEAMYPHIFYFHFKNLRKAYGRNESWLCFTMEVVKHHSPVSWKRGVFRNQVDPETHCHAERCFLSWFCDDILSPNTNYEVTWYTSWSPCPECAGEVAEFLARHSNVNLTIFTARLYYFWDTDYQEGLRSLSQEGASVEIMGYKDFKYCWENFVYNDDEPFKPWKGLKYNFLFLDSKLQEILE
SMILES,"activity, negative = inhibitor",Potency
COc1cc(/C=C2/CCC/C(=C\c3cc(O)c(OC)c(Cl)c3)C2=O)cc(Cl)c1O,–,13 µM (active)
CC(=O)Nc1cccc(-c2ccnc3c2CC(C(=O)NCc2cccs2)O3)c1 (stereo not given),–,5.59 µM (active)
CCOc1ccccc1Oc1nc(C)nc2c1oc1ccccc12,–,2.31 µM (active)
COc1ccc2oc(-c3ccccc3[N+](=O)[O-])cc(=O)c2c1,–,6.27 µM (active)
Cn1c(N)c(-c2ccccc2)c2ccc([N+](=O)[O-])cc2c1=O,–,14 µM (active)
COc1ccc2c(C)cc(SCC(=O)N(C)C3CCS(=O)(=O)C3)nc2c1 (stereo not given),-25.5%,–
CCC(=O)Nc1nc2ccc(NC(=O)c3cc(OC)c(OC)c(OC)c3)cc2s1,-5.46% [at 36.9 µM],–
Cc1ccc2[nH]c(C(=O)NN=C3CCCCC3)c(-c3ccccc3)c2c1,-6.62% [at 36.9 µM],–
COc1ccc(C(=O)Nc2cccc(/C=C/c3nc4ccccc4c(=O)[nH]3)c2)cc1,–,15.8 µM (active)
Cc1cc(C)cc(Oc2nc(C(F)(F)F)nc3ccccc23)c1,–,11.2 µM (active)
CC(=O)/C(N=Nc1cc(C)ccc1O)=C(\C)O,–,16.4 µM (active)
Cc1ccc(/C=N/NC(=O)C2COc3ccccc3O2)s1 (stereo not given),–,4.98 µM (active)
CCN1CCN(c2c(/C=C3\SC(=S)N(Cc4ccco4)C3=O)c(C)c(C#N)c(=O)n2C)CC1,–,14.6 µM (active)
CCOC(=O)c1ccc(/C=C2/C=C(c3ccccc3)N(c3ccc(Cl)c(C(=O)O)c3)C2=O)cc1,–,20.6 µM (active)
CCN1C(=O)/C(=C2/Sc3ccc(OC)cc3N2C)SC1=Nc1cccc(O)c1,–,17.7 µM (active)
COc1ccc(-c2nnc(SCC(=O)NCc3ccccc3)nc2-c2ccc(OC)c(OC)c2)cc1OC,–,5.17 µM (active)
COc1ccc(-n2nnnc2-c2ccccc2)cc1,–,2.5 µM (active)
O=C1c2ccccc2C(=O)c2c(/C=C/N3CCCCC3)ccnc21,–,18.4 µM (active)
CCC(=O)OCc1cnc(C)c2oc(=O)c(C(=O)Nc3ccccc3C(F)(F)F)cc12,-17.4%,–
Cc1cc(/C=C2\SC(=Nc3ccccc3)NC2=O)c(C)n1-c1ccc(S(N)(=O)=O)cc1,–,1.98 µM (active)
O=C(N/N=C\C=C\c1ccc([N+](=O)[O-])o1)c1cccs1,–,15.8 µM (active)
Cc1c(N2C(=O)/C(=C/c3ccc(N(C)C)cc3)N(C)C2=S)c(=O)n(-c2ccccc2)n1C,–,20.6 µM (active)

SMILES,"activity, negative = inhibitor",Potency
CCn1c2ccccc2c2cc(NC(=O)CNCc3ccccc3OC)ccc21,–,4.98 µM (active)
COc1ccccc1-c1c(C#N)c(N)nc2c1CCc1ccccc1-2,–,3.14 µM (active)
COc1ccccc1NC(=O)C1=C(C)Nc2nc3ccccc3n2C1c1cccs1 (stereo not given),–,1.4 µM (active)
CNc1cncc(-c2cc(C)c(O)c(C)c2)n1,–,4.44 µM (active)
O=C1N/C(=C\c2ccccc2)c2ccccc21,–,1.58 µM (active)
COc1cc(OC)cc(C(=O)N2CC(=O)Nc3ccccc32)c1,–,1.25 µM (active)
CCSC1=N/C(=C\C=C2/Oc3ccccc3N2CC)C(=O)S1,–,14.6 µM (active)
CCOC(=O)C1C(=O)C=C(/C=C/c2ccc(N(C)C)cc2)CC1c1ccccc1 (stereo not given),–,16.4 µM (active)
CCC(=O)NC(c1ccc(OC)cc1)c1c(O)ccc2ccccc12 (stereo not given),–,6.27 µM (active)
CCOc1cc(N(CC)CC)ccc1/C=C(/C#N)c1nc2ccccc2[nH]1,47.3%,–
CCCn1c(C2CCCN2c2nc(-c3cccc(Br)c3)cs2)nc2ccccc21 (stereo not given),8.29%,–
Cc1ccc(S(=O)c2ccc([N+](=O)[O-])c3nonc23)cc1 (stereo not given),14.9%,–
O=[N+]([O-])c1ccc(Oc2cccc3cccnc23)c([N+](=O)[O-])c1,–,14 µM (active)
N#Cc1ccc(-c2cccs2)nc1SCc1c(F)cccc1Cl,–,3.66 µM (active)
N#CCc1ccc(NC(=O)/C=C/c2ccc([N+](=O)[O-])o2)cc1,–,11.6 µM (active)
Cc1ccc(CNc2nc3ccc(Cl)cc3n3nnnc23)cc1,–,11.6 µM (active)
COCCOC(=O)c1[nH]c2c(c1C)C(=O)CC(c1ccccc1)C2 (stereo not given),–,1.77 µM (active)
Cc1ccc(/C=C2/CNC/C(=C/c3ccc(C)cc3)C2=O)cc1,–,9.94 µM (active)
CN[C@H]1CCc2cc(OC)c(OC)c(OC)c2-c2ccc(N(C)CC(OC)OC)c(=O)cc21,–,2.8 µM (active)
O=[N+]([O-])c1ccc(N2CCN(Cc3ccccc3)CC2)c2c1no[n+]2[O-],–,15.8 µM (active)
Cn1nnnc1SCCNCc1cc(Br)ccc1OCc1ccccc1Cl,-13.7%,–
CCOc1ccc(NC(=O)/C(C#N)=C/c2ccc(N3CCCC3)c(C)c2)cc1,–,5.8 µM (active)

SMILES,"activity, negative = inhibitor",Potency
CN1C2=CC=CC=CC2=[N+](C)C12C([N+](=O)[O-])=CC(=[N+]([O-])[O-])C=C2[N+](=O)[O-] (stereo not given),–,12.5 µM (active)
CCc1ccc(NC(=O)/C(C#N)=C/c2cc3ccc(C)cc3nc2N2CCOCC2)cc1,–,23.1 µM (active)
Nc1c(C(=O)c2ccccc2)sc2snc(SCC(=O)c3ccccc3)c12,–,15.8 µM (active)
CCc1c(C)nc(SCC(=O)c2cccs2)c(C#N)c1C,-0.887% [at 36.9 µM],–
N#CC(C(=O)NCc1ccccc1)c1nc2ccccc2nc1N1CCCC1 (stereo not given),–,3.66 µM (active)
COc1cc(-c2cc(NC=O)c3ncc(-c4ccc(C(C)=O)cc4)n3c2)cc(OC)c1OC,–,17.7 µM (active)
CCC(C)Sc1cccc(-c2nc3cc(C)ccn3c2NC2CCCCC2)c1 (stereo not given),-9.38%,–
COc1ccc(NC(=O)/C(C#N)=C/C=C/c2ccco2)cc1,–,6.27 µM (active)
COc1ccc(-n2c(O)c(/C=N/NS(=O)(=O)c3cc(C)ccc3C)c3ccccc3c2=O)cc1OC,–,13 µM (active)
O=c1c(Cl)c2oc3ccccc3nc-2c2ccccc12,–,16.4 µM (active)
O=C(NCCc1ccccc1Cl)c1ccc(Cn2c(=O)c3cccn3c3cccnc32)cc1,–,18.4 µM (active)
COc1cc(/C=C2\SC(=Nc3cccnc3)NC2=O)cc(OC)c1OC,-8.69%,–
CCOc1ccccc1Nc1nnc(-c2cc3cc(Cl)ccc3oc2=O)s1,–,5.17 µM (active)
CC(C)c1ccc(C(=O)NCCCNC(=O)c2cnccn2)cc1,1.23% [at 36.9 µM],–
CC(NC(=O)c1ccc(Nc2nc3ccccc3n3nnnc23)cc1)c1ccccc1 (stereo not given),–,18.4 µM (active)
CN(C)c1ccc(C=C2SC(=S)NC2=O)cc1,–,7.04 µM (active)
CCCN1C(=O)/C(=C/C=C2\N(CC)c3ccccc3C2(C)C)SC1=S,–,4.44 µM (active)
N#C/C(=C/c1ccc(N2CCCCC2)o1)c1cccc(F)c1,–,4.11 µM (active)
COc1cccc(CNCCSc2nnnn2C)c1OCc1ccc(F)cc1,-0.36%,–
Cc1nnc(NC(=O)c2sc3nc(-c4cccs4)cc(C(F)(F)F)c3c2N)s1,–,6.51 µM (active)
Cc1ccc(/C=C/c2ccc(N(C)C)cc2)[n+](C)c1,–,15.8 µM (active)
